The values that follow come from PMC7862700, “An all-to-all approach to the identification of sequence-specific readers for epigenetic DNA modifications on cytosine”.

What all share (assay): DAPPL (digital affinity profiling via proximity ligation, sequencing); 10 mM Tris-HCl pH 7.5, 50 mM NaCl, 1 mM DTT, 4% glycerol, room temperature, 30 min; GST-TFs on glutathione beads, 16-mer random dsDNA library, 0.1% formaldehyde crosslink after washing; high values mean tight binding
Details in all cases: protein: recombinant; tags: N-terminal GST; dsDNA, one strand shown

In one test the target is T1, ERF (Homo sapiens, UniProt P50548 1-548).
T1 sequence: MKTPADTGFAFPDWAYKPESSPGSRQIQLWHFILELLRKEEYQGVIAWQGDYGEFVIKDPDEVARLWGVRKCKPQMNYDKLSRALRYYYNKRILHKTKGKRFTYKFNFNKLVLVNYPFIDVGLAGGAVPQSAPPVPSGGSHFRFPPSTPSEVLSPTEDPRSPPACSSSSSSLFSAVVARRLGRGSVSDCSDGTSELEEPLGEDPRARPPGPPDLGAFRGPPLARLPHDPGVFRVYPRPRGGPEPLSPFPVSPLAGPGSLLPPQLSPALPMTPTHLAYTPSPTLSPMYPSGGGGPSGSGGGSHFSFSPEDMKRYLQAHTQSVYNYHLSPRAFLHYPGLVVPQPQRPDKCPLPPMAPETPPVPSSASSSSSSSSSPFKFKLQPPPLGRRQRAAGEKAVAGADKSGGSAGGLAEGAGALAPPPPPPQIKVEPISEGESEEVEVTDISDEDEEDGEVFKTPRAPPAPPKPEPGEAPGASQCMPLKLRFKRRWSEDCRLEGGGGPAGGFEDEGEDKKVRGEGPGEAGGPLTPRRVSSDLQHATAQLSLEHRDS
In short, it runs like this: (§1)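 Yeast served to express human transcription factors as GST fusions, which were then captured on glutathione beads and labelled with DNA barcodes. Pooled with a tag-only sample, they were incubated with 200 nmole of a 16-mer random double-stranded DNA library for 30 min at room temperature in Tris/NaCl/DTT/glycerol buffer, washed, crosslinked with 0.1% formaldehyde, ligated by proximity, amplified by PCR and sequenced. Dividing each hexamer's read frequency for a factor by its frequency for the tag-only sample gives the binding signal.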

For another test, the target named is T2, ETV3L (Homo sapiens, UniProt Q6ZN32 1-361).
T2 sequence: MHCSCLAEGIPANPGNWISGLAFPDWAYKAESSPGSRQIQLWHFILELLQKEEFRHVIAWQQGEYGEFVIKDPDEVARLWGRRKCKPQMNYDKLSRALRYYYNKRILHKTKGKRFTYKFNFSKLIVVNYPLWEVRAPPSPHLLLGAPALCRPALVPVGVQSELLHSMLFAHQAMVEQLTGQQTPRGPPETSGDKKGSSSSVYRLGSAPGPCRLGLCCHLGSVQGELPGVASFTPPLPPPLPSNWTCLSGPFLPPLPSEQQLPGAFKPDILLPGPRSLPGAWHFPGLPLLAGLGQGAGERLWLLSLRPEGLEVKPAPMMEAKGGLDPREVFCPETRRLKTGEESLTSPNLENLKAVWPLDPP
In short, it runs like this: as §1

The target in a further test is T3, ETS2 (Homo sapiens, UniProt P15036 1-469).
T3 sequence: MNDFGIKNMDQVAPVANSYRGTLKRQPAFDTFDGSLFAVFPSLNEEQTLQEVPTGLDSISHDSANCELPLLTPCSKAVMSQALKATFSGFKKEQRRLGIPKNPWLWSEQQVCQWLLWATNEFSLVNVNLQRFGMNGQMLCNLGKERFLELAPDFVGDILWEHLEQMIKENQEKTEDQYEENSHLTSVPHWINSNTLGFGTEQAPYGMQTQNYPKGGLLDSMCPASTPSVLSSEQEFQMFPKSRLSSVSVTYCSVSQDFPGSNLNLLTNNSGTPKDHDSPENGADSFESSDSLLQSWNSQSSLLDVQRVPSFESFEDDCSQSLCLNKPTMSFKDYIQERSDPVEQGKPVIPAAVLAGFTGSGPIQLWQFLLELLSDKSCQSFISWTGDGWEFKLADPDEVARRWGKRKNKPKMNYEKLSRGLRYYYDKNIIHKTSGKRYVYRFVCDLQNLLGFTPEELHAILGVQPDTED
Summed up: as §1

The target of a further test is T4, SPDEF (Homo sapiens, UniProt O95238 1-335).
T4 sequence: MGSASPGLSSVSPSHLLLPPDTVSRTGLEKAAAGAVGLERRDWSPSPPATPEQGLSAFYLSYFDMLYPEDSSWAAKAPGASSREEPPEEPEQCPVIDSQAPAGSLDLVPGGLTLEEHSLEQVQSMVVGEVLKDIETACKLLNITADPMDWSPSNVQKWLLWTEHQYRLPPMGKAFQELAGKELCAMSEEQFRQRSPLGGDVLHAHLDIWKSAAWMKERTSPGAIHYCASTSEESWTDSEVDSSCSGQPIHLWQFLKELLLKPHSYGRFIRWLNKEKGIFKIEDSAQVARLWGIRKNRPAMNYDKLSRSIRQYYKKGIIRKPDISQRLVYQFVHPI
Summed up: as §1

Another test addresses T5, ETV7 (Homo sapiens, UniProt Q9Y603 1-341).
T5 sequence: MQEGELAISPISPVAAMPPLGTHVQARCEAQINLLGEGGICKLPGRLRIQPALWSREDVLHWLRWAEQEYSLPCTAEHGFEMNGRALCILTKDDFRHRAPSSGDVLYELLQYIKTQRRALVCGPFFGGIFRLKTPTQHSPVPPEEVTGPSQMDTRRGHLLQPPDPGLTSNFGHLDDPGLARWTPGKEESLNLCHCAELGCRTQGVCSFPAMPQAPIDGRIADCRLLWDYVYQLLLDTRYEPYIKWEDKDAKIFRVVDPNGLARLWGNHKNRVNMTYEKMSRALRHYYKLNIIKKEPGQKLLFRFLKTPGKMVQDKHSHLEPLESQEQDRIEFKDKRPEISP
Summed up: as §1

The target of a further test is T6, ELF5 (Homo sapiens, UniProt Q9UKW6-2 1-255).
T6 sequence: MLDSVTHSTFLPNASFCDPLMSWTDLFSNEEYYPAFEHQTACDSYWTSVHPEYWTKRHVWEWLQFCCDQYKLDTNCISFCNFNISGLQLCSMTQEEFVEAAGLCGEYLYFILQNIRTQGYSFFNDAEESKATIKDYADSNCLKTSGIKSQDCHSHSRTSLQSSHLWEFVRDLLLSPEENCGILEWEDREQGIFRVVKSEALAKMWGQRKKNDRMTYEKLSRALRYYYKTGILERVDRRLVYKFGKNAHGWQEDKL
Summed up: as §1

The target of another test is T7, ETV3 (Homo sapiens, UniProt P41162-2 1-143).
T7 sequence: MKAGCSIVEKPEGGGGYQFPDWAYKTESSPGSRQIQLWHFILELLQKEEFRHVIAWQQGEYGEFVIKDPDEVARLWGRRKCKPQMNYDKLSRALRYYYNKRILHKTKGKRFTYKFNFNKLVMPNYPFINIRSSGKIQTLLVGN
In short, it runs like this: as §1

Another test has as its target ETV6 (Homo sapiens, UniProt P41212 1-452). In short, it runs like this: as §1

Chain of ETV6 (P41212 whole entry): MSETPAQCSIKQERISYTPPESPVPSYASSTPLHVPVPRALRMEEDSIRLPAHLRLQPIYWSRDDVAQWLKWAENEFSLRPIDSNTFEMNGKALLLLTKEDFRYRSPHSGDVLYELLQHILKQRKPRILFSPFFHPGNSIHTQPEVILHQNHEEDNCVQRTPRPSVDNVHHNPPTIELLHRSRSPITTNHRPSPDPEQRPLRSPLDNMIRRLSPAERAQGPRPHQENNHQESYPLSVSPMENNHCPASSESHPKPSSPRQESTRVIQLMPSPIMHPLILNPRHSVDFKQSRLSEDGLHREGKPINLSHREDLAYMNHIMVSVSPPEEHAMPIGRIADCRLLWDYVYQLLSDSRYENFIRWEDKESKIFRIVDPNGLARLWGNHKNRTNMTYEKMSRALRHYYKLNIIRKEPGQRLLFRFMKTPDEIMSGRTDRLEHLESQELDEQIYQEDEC

As to TCCACG, the binding signal in the test with ERF was 1.03 fold enrichment (6-mer frequency, TF over GST control); with ETV3L, 1.18 fold enrichment (6-mer frequency, TF over GST control); with ETS2 it was 1.09 fold enrichment (6-mer frequency, TF over GST control); in the test with SPDEF it was 1.1 fold enrichment (6-mer frequency, TF over GST control); with ETV7 it was 1.06 fold enrichment (6-mer frequency, TF over GST control); with ELF5, 1.04 fold enrichment (6-mer frequency, TF over GST control). Moreover, the binding signal is 1.01 fold enrichment (6-mer frequency, TF over GST control) with ETV3 and 1.06 fold enrichment (6-mer frequency, TF over GST control) with ETV6.

For the sequence GTGTTT, the binding signal with ERF is 1.12 fold enrichment (6-mer frequency, TF over GST control); in the test with ETV3L, 1.18 fold enrichment (6-mer frequency, TF over GST control); with ETS2, 1.19 fold enrichment (6-mer frequency, TF over GST control); with SPDEF, 1.22 fold enrichment (6-mer frequency, TF over GST control); in the test with ETV7, 1.2 fold enrichment (6-mer frequency, TF over GST control); with ELF5, 1.23 fold enrichment (6-mer frequency, TF over GST control). The binding signal with ETV3 was 1.15 fold enrichment (6-mer frequency, TF over GST control); with ETV6, 1.2 fold enrichment (6-mer frequency, TF over GST control).

With TACGGA, the binding signal with ERF was 1.28 fold enrichment (6-mer frequency, TF over GST control); with ETV3L it was 1.34 fold enrichment (6-mer frequency, TF over GST control); with ETS2, 1.38 fold enrichment (6-mer frequency, TF over GST control); with SPDEF it was 1.47 fold enrichment (6-mer frequency, TF over GST control); with ETV7, 1.18 fold enrichment (6-mer frequency, TF over GST control); with ELF5, 1.51 fold enrichment (6-mer frequency, TF over GST control). Besides, the binding signal with ETV3 is 1.43 fold enrichment (6-mer frequency, TF over GST control); with ETV6 it was 1.39 fold enrichment (6-mer frequency, TF over GST control).

In the case of TGGACA, the binding signal was 1.08 fold enrichment (6-mer frequency, TF over GST control) with ERF; 1.06 fold enrichment (6-mer frequency, TF over GST control) with ETV3L; 1.12 fold enrichment (6-mer frequency, TF over GST control) with ETS2; 1.04 fold enrichment (6-mer frequency, TF over GST control) with SPDEF; 1.06 fold enrichment (6-mer frequency, TF over GST control) with ETV7; 1.02 fold enrichment (6-mer frequency, TF over GST control) with ELF5. For the same sequence, the binding signal in the test with ETV3 was 1.06 fold enrichment (6-mer frequency, TF over GST control); with ETV6, 1.09 fold enrichment (6-mer frequency, TF over GST control).

With TGCTTG, the binding signal with ERF is 1.14 fold enrichment (6-mer frequency, TF over GST control); with ETV3L it was 1.13 fold enrichment (6-mer frequency, TF over GST control); with ETS2 it was 1.14 fold enrichment (6-mer frequency, TF over GST control); in the test with SPDEF, 1.11 fold enrichment (6-mer frequency, TF over GST control); with ETV7, 1.19 fold enrichment (6-mer frequency, TF over GST control); with ELF5, 1.04 fold enrichment (6-mer frequency, TF over GST control). Moreover, the binding signal in the test with ETV3 was 1.17 fold enrichment (6-mer frequency, TF over GST control); with ETV6 it was 1.11 fold enrichment (6-mer frequency, TF over GST control).

ACCATC: the binding signal was 1.14 fold enrichment (6-mer frequency, TF over GST control) with ERF; 1.13 fold enrichment (6-mer frequency, TF over GST control) with ETV3L; 1.12 fold enrichment (6-mer frequency, TF over GST control) with ETS2; 1.09 fold enrichment (6-mer frequency, TF over GST control) with SPDEF; 1.16 fold enrichment (6-mer frequency, TF over GST control) with ETV7; 1.06 fold enrichment (6-mer frequency, TF over GST control) with ELF5. In addition, the binding signal with ETV3 was 1.03 fold enrichment (6-mer frequency, TF over GST control); with ETV6, 1.06 fold enrichment (6-mer frequency, TF over GST control).

For TCCCCA, the binding signal with ERF is 1.32 fold enrichment (6-mer frequency, TF over GST control); in the test with ETV3L, 1.41 fold enrichment (6-mer frequency, TF over GST control); in the test with ETS2 it was 1.38 fold enrichment (6-mer frequency, TF over GST control); with SPDEF, 1.3 fold enrichment (6-mer frequency, TF over GST control); in the test with ETV7 it was 1.12 fold enrichment (6-mer frequency, TF over GST control); with ELF5, 1.46 fold enrichment (6-mer frequency, TF over GST control). Also, the binding signal with ETV3 is 1.36 fold enrichment (6-mer frequency, TF over GST control); in the test with ETV6, 1.26 fold enrichment (6-mer frequency, TF over GST control).

Regarding AAGTGC, the binding signal was 1.22 fold enrichment (6-mer frequency, TF over GST control) with ERF; 1.2 fold enrichment (6-mer frequency, TF over GST control) in the test with ETV3L; 1.23 fold enrichment (6-mer frequency, TF over GST control) with ETS2; 1.26 fold enrichment (6-mer frequency, TF over GST control) in the test with SPDEF; 1.32 fold enrichment (6-mer frequency, TF over GST control) in the test with ETV7; 1.29 fold enrichment (6-mer frequency, TF over GST control) with ELF5. Also, the binding signal in the test with ETV3 was 1.39 fold enrichment (6-mer frequency, TF over GST control); with ETV6, 1.36 fold enrichment (6-mer frequency, TF over GST control).
